In PubChem BioAssay (NCI):
This is part of a sample that, as a whole, favours compounds with a hit. Of some 83,000 tested, about 20% had one in any assay.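 Plates (96-well) were seeded with cells, treated with compound at one concentration, and incubated for 48 hours before percent growth was determined.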 Calls of active or inactive are those of the source. How the source made its calls: active means growth percent below 10; inactive means the rest.

Assays:
Assay in all cases: NCI-60 one-dose screen, 48 h (100 = growth as untreated, 0 = no growth, -100 = all killed)
Details in all cases: 10 µM unless noted
HCT-15 colon = tested on: HCT-15 colon
HT29 colon = tested on: HT29 colon
SNB-75 CNS = tested on: SNB-75 CNS
SNB-19 CNS = tested on: SNB-19 CNS
U251 CNS = tested on: U251 CNS
PC-3 prostate = tested on: PC-3 prostate
SK-MEL-5 melanoma = tested on: SK-MEL-5 melanoma
UACC-62 melanoma = tested on: UACC-62 melanoma
LOX IMVI melanoma = tested on: LOX IMVI melanoma
SK-MEL-28 melanoma = tested on: SK-MEL-28 melanoma

Measured: growth

COC(=O)C1CCC(NC(=O)c2csc([C@@H](C[C@H](C(C)C)N(C)C(=O)[C@@H](NC(=O)[C@H]3CCCCN3C)C(C)C)OC(C)=O)n2)CC1 (stereo not given in full)
inactive: HCT-15 colon 11.5% | SNB-75 CNS 61.6% | SNB-19 CNS 38.4% | PC-3 prostate 28.9% | UACC-62 melanoma 48.1% | LOX IMVI melanoma 21.5% | SK-MEL-28 melanoma 60%
active: HT29 colon -0.603% | U251 CNS 2.97% | SK-MEL-5 melanoma -27.7%

CC1=C(CN)C2=C(C)C3(CC3)[C@@](C)(O)C(=O)C2=C1
inactive: HCT-15 colon 96.4% | HT29 colon 94.5% | SNB-75 CNS 57.7% | SNB-19 CNS 83.2% | U251 CNS 84% | PC-3 prostate 88.3% | SK-MEL-5 melanoma 98.8% | UACC-62 melanoma 97% | LOX IMVI melanoma 91.6% | SK-MEL-28 melanoma 94.8%

Nc1ccc(Cl)cc1
inactive: HCT-15 colon 100% | HT29 colon 97.5% | SNB-75 CNS 88.3% | SNB-19 CNS 103% | U251 CNS 96.9% | PC-3 prostate 86% | SK-MEL-5 melanoma 99.7% | UACC-62 melanoma 101% | LOX IMVI melanoma 92.8% | SK-MEL-28 melanoma 109%

CCCOC(=O)N[C@H]1CCc2c(Br)c(OC)c(OC)c(OC)c2-c2ccc(SC)c(=O)cc21
inactive: HT29 colon 12.2% | SNB-75 CNS 19.6% | SNB-19 CNS 23.1% | U251 CNS 17.6% | PC-3 prostate 21.1% | UACC-62 melanoma 17.8% | SK-MEL-28 melanoma 64.7%
active: HCT-15 colon 7.9% | SK-MEL-5 melanoma -29.9% | LOX IMVI melanoma 8.1%

CCOC(=O)[C@@H](C)C[C@H](Cc1ccccc1)NC(=O)c1csc([C@@H](C[C@H](C(C)C)N(C)C(=O)[C@@H](NC(=O)[C@H]2C[C@H](O)CCN2C)C(C)C)OC(C)=O)n1
inactive: SNB-75 CNS 10.6% | SNB-19 CNS 21.8% | U251 CNS 10.1% | PC-3 prostate 24.5% | UACC-62 melanoma 38.4% | LOX IMVI melanoma 18.2% | SK-MEL-28 melanoma 51.1%
active: HCT-15 colon 9.76% | HT29 colon 0.338% | SK-MEL-5 melanoma -4.08%

N#C[Se]CCN1C(=O)c2ccccc2C1=O
inactive: HCT-15 colon 53.2% | HT29 colon 13.9% | SNB-19 CNS 38% | U251 CNS 27.4% | PC-3 prostate 41.8% | UACC-62 melanoma 22.7% | SK-MEL-28 melanoma 25.9%
active: SNB-75 CNS 2.39% | SK-MEL-5 melanoma 1.73% | LOX IMVI melanoma 5.83%

CCOC(=O)[C@@H](C)C[C@H](Cc1ccccc1)NC(=O)c1csc([C@@H](C[C@H](C(C)C)N(C)C(=O)[C@H](CC)NC(=O)[C@H]2CCCCN2C)OC(C)=O)n1
inactive: SNB-75 CNS 25.4% | SNB-19 CNS 19.7% | U251 CNS 11.7% | PC-3 prostate 23.8% | UACC-62 melanoma 30.9% | SK-MEL-28 melanoma 61.8%
active: HCT-15 colon 9.87% | HT29 colon 4.72% | SK-MEL-5 melanoma -52.9% | LOX IMVI melanoma 9.39%

COc1ccc(C(O)(C(=O)O)c2ccc(OC)cc2)cc1
inactive: HCT-15 colon 95.7% | HT29 colon 81.4% | SNB-75 CNS 101% | SNB-19 CNS 96.9% | U251 CNS 93.9% | PC-3 prostate 77.8% | SK-MEL-5 melanoma 93.6% | UACC-62 melanoma 85.7% | LOX IMVI melanoma 93.6% | SK-MEL-28 melanoma 103%

COC(=O)[C@@]1(C)CC[C@]2(C)CC[C@]3(C)C4=CC=C5C(=CC(=O)C(O)=C5C)[C@]4(C)CC[C@@]3(C)[C@@H]2C1
active: HCT-15 colon -83.7% | HT29 colon -74.1% | SNB-75 CNS -78.9% | SNB-19 CNS -94.2% | U251 CNS -97.4% | PC-3 prostate -88.5% | SK-MEL-5 melanoma -97.1% | UACC-62 melanoma -92.7% | LOX IMVI melanoma -90.5% | SK-MEL-28 melanoma -92.9%

CCCCCCCCCCCCCCCCCCOc1ccccc1COP(=O)(O)OOCC[N+](C)(C)C
inactive: HCT-15 colon 41.2% | SK-MEL-28 melanoma 21.4%
active: HT29 colon -11.4% | SNB-75 CNS -4.01% | SNB-19 CNS -13.9% | U251 CNS -58.8% | PC-3 prostate -25.5% | SK-MEL-5 melanoma -72.9% | UACC-62 melanoma -11.5% | LOX IMVI melanoma -88.1%

CCCCCCCCCCCCNC(c1ccccc1)C(O)c1ccccc1 (stereo not given)
inactive: HCT-15 colon 66.6% | HT29 colon 52% | SNB-75 CNS 106% | SNB-19 CNS 87.4% | U251 CNS 32% | PC-3 prostate 79.2% | SK-MEL-5 melanoma 96.7% | UACC-62 melanoma 96.7% | LOX IMVI melanoma 49.8% | SK-MEL-28 melanoma 97.4%

COc1ccc(/C=C\c2cc(OC)c(OC)c(OC)c2)cc1NC(=O)/C=C/c1cc(OC)c(OC)c(OC)c1
inactive: HCT-15 colon 46.5% | HT29 colon 34.2% | SNB-75 CNS 30.6% | SNB-19 CNS 61.8% | U251 CNS 57% | PC-3 prostate 36% | UACC-62 melanoma 31.4% | LOX IMVI melanoma 46.3% | SK-MEL-28 melanoma 44%
active: SK-MEL-5 melanoma 1.74%

O=C1C2C(C(=O)[N]1[Hg][c]1ccccc1)C1(Cl)C(Cl)=C(Cl)C2(Cl)C1(Cl)Cl (stereo not given)
inactive: SNB-19 CNS 25.9%
active: HCT-15 colon -89.1% | HT29 colon -45% | SNB-75 CNS -64.1% | U251 CNS -65.9% | PC-3 prostate -57.4% | SK-MEL-5 melanoma -16.6% | UACC-62 melanoma -3.49% | LOX IMVI melanoma -82.8% | SK-MEL-28 melanoma -88.9%

Fc1c[c-]c(-c2ccccn2)c(F)c1.[CH3-].[Pt+2].c1ccc([PH+](c2ccccc2)c2ccccn2)cc1
inactive: SNB-19 CNS 26% | PC-3 prostate 15.4%
active: HCT-15 colon -36.7% | HT29 colon -13% | SNB-75 CNS -5.13% | U251 CNS 6.42% | SK-MEL-5 melanoma -75.3% | UACC-62 melanoma -30.5% | LOX IMVI melanoma -95.3% | SK-MEL-28 melanoma -21.9%

CCn1cnc2c(Nc3cccc(Cl)c3)nc(N[C@@H]3CCCC[C@@H]3N)nc21
inactive: UACC-62 melanoma 10.2% | SK-MEL-28 melanoma 22.8%
active: HCT-15 colon 6.27% | HT29 colon -4.11% | SNB-75 CNS -5.9% | SNB-19 CNS 7.42% | U251 CNS 6.89% | PC-3 prostate 4.71% | SK-MEL-5 melanoma -26.5% | LOX IMVI melanoma -8.41%

CS(=O)(=O)CCN1CC2CCCC(C2)C1
inactive: HCT-15 colon 99.5% | HT29 colon 96.7% | SNB-75 CNS 94.1% | SNB-19 CNS 99.8% | U251 CNS 101% | PC-3 prostate 90.1% | SK-MEL-5 melanoma 104% | UACC-62 melanoma 102% | LOX IMVI melanoma 104% | SK-MEL-28 melanoma 105%

CC(=O)OC1C(OC/C2=C/C3[C@@H](C(C)C)CC=C(C)[C@@H]3CC(OC(=O)/C=C/c3cn(C)cn3)[C@]3(C)C=C[C@@]2(O)O3)OCC(O)C1O (stereo not given in full)
active: HT29 colon 8.89% | SNB-75 CNS -28.6% | SK-MEL-5 melanoma 7.53%
inactive: HCT-15 colon 36.2% | SNB-19 CNS 37% | U251 CNS 18.2% | PC-3 prostate 26.5% | UACC-62 melanoma 26.5% | LOX IMVI melanoma 35.2% | SK-MEL-28 melanoma 45.7%

C[C@]12CCc3sc(-c4ccccc4O)nc3C1=CC[C@@H]1[C@@H]2CC[C@]2(C)C(=O)CC[C@@H]12
inactive: HCT-15 colon 98% | HT29 colon 104% | SNB-75 CNS 95.5% | SNB-19 CNS 101% | U251 CNS 102% | PC-3 prostate 98.9% | SK-MEL-5 melanoma 110% | UACC-62 melanoma 94.3% | LOX IMVI melanoma 104% | SK-MEL-28 melanoma 113%

N#CC1(c2ccccc2)CCN(Cc2ccccc2)CC1
inactive: HCT-15 colon 94.1% | HT29 colon 101% | SNB-75 CNS 121% | SNB-19 CNS 114% | U251 CNS 107% | PC-3 prostate 84.2% | SK-MEL-5 melanoma 102% | UACC-62 melanoma 110% | LOX IMVI melanoma 102% | SK-MEL-28 melanoma 122%

CN1CC(=O)N(O)C1(C)c1cccnc1 (stereo not given)
inactive: HCT-15 colon 96.9% | HT29 colon 97.8% | SNB-75 CNS 88.5% | SNB-19 CNS 105% | U251 CNS 102% | PC-3 prostate 95.8% | SK-MEL-5 melanoma 101% | UACC-62 melanoma 104% | LOX IMVI melanoma 97.3% | SK-MEL-28 melanoma 103%

O=C(Nc1ccc(Cl)cc1)Nc1nccs1
active: SNB-75 CNS 1.2%
inactive: HCT-15 colon 33% | HT29 colon 10.7% | SNB-19 CNS 64.9% | U251 CNS 22.3% | PC-3 prostate 13.3% | SK-MEL-5 melanoma 31.2% | UACC-62 melanoma 50.3% | LOX IMVI melanoma 46.3% | SK-MEL-28 melanoma 50.5%

COC(=O)[C@@H](C)C[C@H](Cc1ccccc1)NC(=O)c1csc(CC[C@H](C(C)C)N(C)C(=O)[C@@H](NC(=O)[C@H]2CCCCN2C)C(C)C)n1
inactive: HCT-15 colon 10.9% | SNB-75 CNS 42.6% | SNB-19 CNS 35.4% | U251 CNS 14.8% | PC-3 prostate 27.6% | UACC-62 melanoma 40.7% | LOX IMVI melanoma 28.6% | SK-MEL-28 melanoma 63.2%
active: HT29 colon 3.34% | SK-MEL-5 melanoma -19.5%

C=CC1=C[C@@H]2[C@@H]3O[C@]4(CC[C@H](O4)[C@@H](C)C[C@@H](O)C3=O)C[C@H](O)C3=NCC[C@@]32CC1
active: HCT-15 colon -13.9% | HT29 colon -13.6% | SNB-75 CNS -95.8% | SNB-19 CNS -16.2% | U251 CNS -7% | PC-3 prostate -20.1% | SK-MEL-5 melanoma -90.2% | UACC-62 melanoma -68.3% | LOX IMVI melanoma -59.9% | SK-MEL-28 melanoma -59.8%

O=C([O][Hg][CH2]C1COCC([CH2][Hg][O]C(=O)c2ccccc2)O1)c1ccccc1 (stereo not given)
inactive: HT29 colon 50.4% | SNB-75 CNS 92% | SNB-19 CNS 102% | U251 CNS 58.9% | PC-3 prostate 91.9% | SK-MEL-5 melanoma 102% | UACC-62 melanoma 91% | LOX IMVI melanoma 11.4% | SK-MEL-28 melanoma 115%
active: HCT-15 colon -83%

C[C@@]1(CCCCCCCCCc2ccc(O)cc2)C[C@]2(C)OC(=O)C[C@@H]2OO1
active: LOX IMVI melanoma -81.2%
inactive: HCT-15 colon 83.7% | HT29 colon 102% | SNB-75 CNS 95% | SNB-19 CNS 96.6% | U251 CNS 92.8% | PC-3 prostate 61.7% | SK-MEL-5 melanoma 105% | UACC-62 melanoma 95.2% | SK-MEL-28 melanoma 99.5%
